# About 950 (1.4%) of roughly 69,000 compounds showed an effect of 50% or more. The sample as a whole holds a higher share of strong results than the screen did.
# System: Mycobacterium tuberculosis
# Assay: Cornell M. t heat shock assay; note: in the data most compounds retested in dose-response had high values
# Type: functional, organism-based
# Set-up: dose or concentration left out as unconfirmed
row,Structure (SMILES),Percent Effect [%]
1,Cc1cc(C)c2[nH]c(C)c(CC(=O)N(C)CCN(C)C)c2c1.O=C(O)CC(O)(CC(=O)O)C(=O)O,-5.156
2,O=C(Nc1cccc(N2CCCC2)c1)C1CCCN1c1nccs1 (stereo not given),5.051
3,CNC(=O)[C@H]1CO[C@H]2CCN(Cc3ccc4ccccc4n3)C[C@H]2C1.O=C(O)C(F)(F)F.O=C(O)C(F)(F)F,-6.104
4,CC(=O)N1[C@H](CN(C)C)C[C@@H]2CN(C(=O)c3cnc(C)cn3)CC[C@@H]21.O=C(O)C(F)(F)F,-17.11
5,CCCS(=O)(=O)NCc1ncc(C)c(OC)c1C,51.82
6,Cn1ccnc1-c1ccc(NCC2COc3ccccc3O2)nn1 (stereo not given),32.53
7,Cl.c1cncc(CNc2cncc(C3CCCN3)n2)c1 (stereo not given),-18.35
8,O=C(NCc1ccc(F)cc1)C1CCCN(c2ccc3nncn3n2)C1 (stereo not given),-16.16
9,Cc1cc(NCc2ccc(C#N)cc2)n2nc(C)cc2n1,-9.847
10,CSCC[C@@H](CO)Nc1nc(-c2ccccn2)nc2c1c(C)nn2C,63.32
11,Cc1csc(CN2C[C@@H]3COC[C@]3(COCC(=O)N(C)C)C2)n1.O=C(O)C(F)(F)F,-22.07
12,Cc1ccc(CN(CCCn2ccnc2)Cc2cccs2)s1.O=C(O)CC(O)(CC(=O)O)C(=O)O,106
13,Cc1cnn(CCCNCc2csc(COc3ccccc3)n2)c1,15.28
14,Cc1cccc(Cc2cc(C)nc(C3CCCNC3)c2)c1 (stereo not given),-6.804
15,CCC1CN(C(=O)c2ccc(=O)[nH]c2)CCC(=O)N1Cc1ccccc1 (stereo not given),106.1
16,CN1CCN(C(=O)c2ccc3c(c2)nc(N2CCOCC2)n3C)CC1=O,2.08
17,Cc1nn(C)c(C)c1CCn1cncc1-c1ccc2c(c1)CC(C)N2C.Cl (stereo not given),15.02
18,CC(Cn1cccn1)NC(=O)Nc1ccc(F)cc1 (stereo not given),97.32
19,Cc1nc(CN2CCCN(C(=O)COCC3CC3)CC2)cs1,36.12
20,C[C@]1(O)CN(Cc2ncc[nH]2)CC[C@@H]1Oc1cccc(F)c1,-7.197
21,Cc1ccsc1C(=O)N1CC[C@@H](N(C)C)[C@@H]1Cc1cnn(C)c1.O=C(O)C(F)(F)F,-5.648
22,COCCNC(=O)[C@@H]1C[C@@H]2CCN(c3ncccn3)C[C@H]2O1.O=C(O)C(F)(F)F,-37.39
23,Cc1ccc(CN2C[C@H]3C[C@H](C(=O)Nc4cccnc4)[C@@H](C2)O3)cc1,0.4433
24,COc1ccc(CNC(C)c2ccccc2Cl)c(OC)c1OC.Cl (stereo not given),-26.61
25,CC(C)n1cc(C(=O)NC2CCS(=O)(=O)C2)c2ccccc2c1=O (stereo not given),-0.4948
26,CN1CCN(CC2CC2)C(=O)C12CCN(C(=O)CC(F)(F)F)CC2.O=C(O)C(F)(F)F,5.441
27,COc1ccc(CN(C(=O)C2CCCS2)c2ccncc2)cc1 (stereo not given),99.59
28,Cn1nccc1-c1nnn2c1COCC(CNC1CCOCC1)C2.O=C(O)C(F)(F)F.O=C(O)C(F)(F)F (stereo not given),3.559

row,Structure (SMILES),Percent Effect [%]
1,O=C(NCCc1ccccc1)NCC(O)c1cccs1 (stereo not given),20.6
2,CC(C)Cn1c(=O)nc2n1C(=O)N(c1ccc(F)cc1)C2,4.992
3,COCC(=O)N1CCCC1c1ccnc(Nc2cnccn2)n1 (stereo not given),-1.39
4,COCCN1C[C@@H]2[C@@H](OC)CCN(C(=O)Cc3ccsc3)[C@@H]2C1.O=C(O)C(F)(F)F,-5.727
5,CN(C)[C@@H]1CN(C(=O)Cc2ccccc2)[C@@H]2CCCO[C@H]12.O=C(O)C(F)(F)F,-12.48
6,Cl.NC1CCc2nc(-c3cccnc3)nc(Nc3ccc(F)cc3)c2C1 (stereo not given),99.91
7,CCC(=O)NCC(=O)NCC1CCN(c2cc(Cl)ccc2C)C1 (stereo not given),-4.009
8,Cc1nc(NC(C)C)nc2c1CN(Cc1nccn1C)CC2,12.34
9,CN(Cc1cccnc1)c1nc(-c2ccccn2)nc2c1CCNCC2,7.828
10,O=C(O)c1ccc(SCC(=O)c2ccccc2)nc1,25.44
11,COc1ccc(CN(C)c2ccc(-c3nccn3C)nn2)cc1OC,6.196
12,CN(CC(=O)NC(Cc1ccsc1)c1cccnc1)Cc1ccccn1.Cl (stereo not given),-24.9
13,COc1cccc(CN2C[C@@H]3COC[C@]3(COCc3ccccn3)C2)c1.O=C(O)C(F)(F)F.O=C(O)C(F)(F)F,-27.12
14,Cc1nc(CN2CCOCC3(CCN(c4cnccn4)CC3)C2)cs1.O=C(O)C(F)(F)F,-3.315
15,CC1(C(=O)N2CCOCC2)CN(Cc2ccccc2F)CCO1 (stereo not given),10.07
16,Cc1ccc(OCC(=O)N2CCCC(n3nc(C)nc3C)C2)cc1 (stereo not given),-13.19
17,Cc1noc(C)c1-c1nc(C2CCCNC2)ccc1CO.Cl.Cl (stereo not given),6.462
18,O=C(O)C(F)(F)F.O=C(O)C(F)(F)F.c1cnc(N2CCOC3(CCN(CC4CCCCC4)CC3)C2)nc1,13.11
19,Cc1cnn(CC2CCCN2Cc2noc(-c3ccccc3)n2)c1 (stereo not given),-2.457
20,CN1CCCN(C(=O)c2ccc3c(c2)nc(N2CCOCC2)n3C)CC1,98.19
21,CC(OCC1CC1)C(=O)Nc1ccn(Cc2ccccc2)n1 (stereo not given),-11.4
22,COc1ccc(NC(=O)N2CCCC2c2ccco2)c(OC)c1 (stereo not given),74.57
23,CCS(=O)(=O)N1CCC2(CCCN(Cc3cc(OC)ccc3F)C2)C1 (stereo not given),24.11
24,COCC1N(C(=O)N2CCOCC2)[C@H]2CC[C@]1(O)CC2 (stereo not given in full),-3.821
25,COCC1c2c(cnn2C)CCN1Cc1ccc(C)cc1.O=C(O)C(F)(F)F.O=C(O)C(F)(F)F (stereo not given),-35.12
26,COc1ccc(CN2C[C@@H]3OCCN(CCN(C)C)[C@@H]3C2)cc1.O=C(O)C(F)(F)F.O=C(O)C(F)(F)F.O=C(O)C(F)(F)F,-21.44
27,CCOc1ncccc1NC(=O)c1cccs1,-26.07
